Reference: article PMC7862700, “An all-to-all approach to the identification of sequence-specific readers for epigenetic DNA modifications on cytosine”

Experiments:
Test in all cases: DAPPL (digital affinity profiling via proximity ligation, sequencing); 10 mM Tris-HCl pH 7.5, 50 mM NaCl, 1 mM DTT, 4% glycerol, room temperature, 30 min; GST-TFs on glutathione beads, 16-mer random dsDNA library, 0.1% formaldehyde crosslink after washing; high values mean tight binding
Conditions in all cases: protein: recombinant; tags: N-terminal GST; dsDNA, one strand shown
[1] = target: T1, ELK1 (Homo sapiens, UniProt P19419 1-428)
T1 sequence: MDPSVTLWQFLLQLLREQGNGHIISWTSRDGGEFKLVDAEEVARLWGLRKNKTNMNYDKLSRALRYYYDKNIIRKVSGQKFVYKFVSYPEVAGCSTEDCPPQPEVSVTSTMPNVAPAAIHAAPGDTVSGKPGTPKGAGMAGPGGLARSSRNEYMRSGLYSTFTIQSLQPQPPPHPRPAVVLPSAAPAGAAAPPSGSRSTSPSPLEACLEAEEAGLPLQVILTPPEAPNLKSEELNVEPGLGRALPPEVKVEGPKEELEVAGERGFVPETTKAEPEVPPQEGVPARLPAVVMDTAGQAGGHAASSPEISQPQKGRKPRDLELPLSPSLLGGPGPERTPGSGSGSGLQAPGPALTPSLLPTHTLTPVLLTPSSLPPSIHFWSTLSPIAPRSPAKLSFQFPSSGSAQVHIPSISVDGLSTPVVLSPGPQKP
Method in brief: (§1)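 After expression in yeast as GST fusions, human transcription factors were bound to glutathione beads, DNA-barcoded and mixed with a tag-only sample. The pools were incubated with 200 nmole of a 16-mer random double-stranded DNA library in Tris/NaCl/DTT/glycerol buffer (30 min, room temperature), washed and crosslinked with 0.1% formaldehyde. Proximity ligation with BsaI/T4 ligase ran for 1 h at 37 °C, before PCR amplification and sequencing on an Illumina NextSeq500. Binding signal is a hexamer's read frequency for a factor divided by its frequency for the tag-only sample.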

[2] = target: ETV5 (Homo sapiens, UniProt P41161 1-510)
Chain of ETV5 (P41161 whole entry): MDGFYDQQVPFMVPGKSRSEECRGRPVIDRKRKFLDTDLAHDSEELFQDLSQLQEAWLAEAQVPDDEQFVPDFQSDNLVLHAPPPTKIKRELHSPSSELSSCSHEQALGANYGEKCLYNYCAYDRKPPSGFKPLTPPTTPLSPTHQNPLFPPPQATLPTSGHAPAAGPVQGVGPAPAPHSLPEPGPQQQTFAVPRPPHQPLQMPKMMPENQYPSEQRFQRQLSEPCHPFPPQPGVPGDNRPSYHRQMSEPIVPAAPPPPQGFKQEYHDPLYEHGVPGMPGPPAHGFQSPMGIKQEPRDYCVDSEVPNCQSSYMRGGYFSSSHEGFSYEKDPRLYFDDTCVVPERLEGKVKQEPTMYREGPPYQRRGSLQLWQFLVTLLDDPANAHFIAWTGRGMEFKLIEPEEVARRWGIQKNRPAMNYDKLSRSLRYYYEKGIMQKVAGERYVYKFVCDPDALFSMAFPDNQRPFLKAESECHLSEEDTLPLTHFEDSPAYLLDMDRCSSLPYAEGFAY
Method in brief: as §1

[3] = target: T2, SPDEF (Homo sapiens, UniProt O95238 1-335)
T2 sequence: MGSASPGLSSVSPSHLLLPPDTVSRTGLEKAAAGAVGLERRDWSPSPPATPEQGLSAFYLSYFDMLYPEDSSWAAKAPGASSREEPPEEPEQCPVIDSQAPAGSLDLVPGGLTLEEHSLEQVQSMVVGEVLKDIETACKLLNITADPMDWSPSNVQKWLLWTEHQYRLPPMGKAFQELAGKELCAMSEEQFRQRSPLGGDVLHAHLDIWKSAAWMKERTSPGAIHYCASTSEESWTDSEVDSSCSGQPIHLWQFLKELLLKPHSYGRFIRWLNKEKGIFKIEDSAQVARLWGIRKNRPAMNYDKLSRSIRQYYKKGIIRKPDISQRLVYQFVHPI
Method in brief: as §1

[4] = target: T3, ETV7 (Homo sapiens, UniProt Q9Y603 1-341)
T3 sequence: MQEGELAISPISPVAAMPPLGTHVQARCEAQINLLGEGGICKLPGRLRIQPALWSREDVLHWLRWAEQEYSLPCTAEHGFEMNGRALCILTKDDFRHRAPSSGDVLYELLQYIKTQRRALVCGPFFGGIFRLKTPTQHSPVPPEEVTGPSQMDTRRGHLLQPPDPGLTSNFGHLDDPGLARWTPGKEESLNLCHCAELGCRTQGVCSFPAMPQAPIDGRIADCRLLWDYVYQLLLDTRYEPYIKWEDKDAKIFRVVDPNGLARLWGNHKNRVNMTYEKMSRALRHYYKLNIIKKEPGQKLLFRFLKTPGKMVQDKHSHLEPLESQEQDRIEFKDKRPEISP
Method in brief: as §1

[5] = target: T4, ETV3 (Homo sapiens, UniProt P41162-2 1-143)
T4 sequence: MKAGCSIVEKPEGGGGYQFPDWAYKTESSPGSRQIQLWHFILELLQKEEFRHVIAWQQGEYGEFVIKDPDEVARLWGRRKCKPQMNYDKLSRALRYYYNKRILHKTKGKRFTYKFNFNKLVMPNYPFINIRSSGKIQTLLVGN
Method in brief: as §1

**Q.** For GCCCGG, which binding signal [1] is on record?
**A.** The binding signal was 1.03 fold enrichment (6-mer frequency, TF over GST control).

**Q.** What about the binding signal [2] of the same sequence?
**A.** The binding signal was 1.01 fold enrichment (6-mer frequency, TF over GST control).

**Q.** What about the binding signal [3] of the same sequence?
**A.** Its binding signal is 1.06 fold enrichment (6-mer frequency, TF over GST control).

**Q.** What about the binding signal [4] of the same sequence?
**A.** The binding signal was 1.01 fold enrichment (6-mer frequency, TF over GST control).

**Q.** And the binding signal [5]?
**A.** Its binding signal is 1.07 fold enrichment (6-mer frequency, TF over GST control).
